# Records with an inconclusive call do not appear. The source made the active and inactive calls. How the source made its calls, unless noted: active means hit-call score of the fitted dose curve at least 0.9, where 1 is the maximum; inactive means score below 0.9.
# How the values were obtained:
# [1] = tested on: SRY-box transcription factor 2 (SOX2) Protein Expression, Deisenroth Lab, SOX2 (gene 6657); assay: CCTE_Deisenroth_DEVTOX-GLR_Endo_SOX2: CCTE's DevTox GLR-Endo Assay Evaluation of SRY-box transcription factor 2 (SOX2) Protein Expression, Deisenroth Lab (AID 2284412; active means hit-call score of the fitted dose curve at least 0.9, where 1 is the maximum)
# Summary of the method: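 RUES2-GLR human pluripotent cells were seeded 24 h, then differentiated 48 h with two chemical exposures 24 h apart. Cells were fixed, nuclei stained and imaged by high-content microscopy. Endpoint is %SOX2+ cells over cell count, minus 0.2% DMSO control; 10-point series 1 nM–200 uM.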
# [2] = tested on: SRY-box transcription factor 17 (SOX17) Protein Expression, Deisenroth Lab, SOX17 (gene 64321); assay: CCTE_Deisenroth_DEVTOX-GLR_Endo_SOX17: CCTE's DevTox GLR-Endo Assay Evaluation of SRY-box transcription factor 17 (SOX17) Protein Expression, Deisenroth Lab (AID 2284413)
# Summary of the method: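 Seed RUES2-GLR cells 24 h; start endoderm differentiation; dose at 0 and 24 h (1 nM - 200 uM, 10 points); fix at 48 h, stain nuclei, image 5 fields/well; compute SOX17+/total cells vs 0.2% DMSO.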
# [3] = tested on: Brachyury (BRA) Protein Expression, TBXT (gene 6862); assay: CCTE_Deisenroth_DEVTOX-GLR_Endo_BRA: CCTE's DevTox GLR-Endo Assay Evaluation of Brachyury (BRA) Protein Expression, Deisenroth Lab (AID 2284417)
# Summary of the method: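 Percent BRA+ (mesoderm) RUES2-GLR cells after 48 h differentiation with two exposures, 1 nM - 200 uM; 0.2% DMSO control subtracted.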
# [4] = CCTE_Deisenroth_DEVTOX-GLR_Endo_CellCount: Viability Assessment in CCTE's DevTox GLR-Endo Assay, Deisenroth Lab (AID 2284420)
# Summary of the method: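 Viability in differentiating RUES2-GLR cultures is scored by fluorescent nuclear counts after 48 h and two 24-hourly chemical treatments, as percent change from the 0.2% DMSO control.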
# [5] = tested on: SRY-box transcription factor 17 (SOX17) Protein Expression, Deisenroth Lab, SOX17 (gene 64321); assay: CCTE_Deisenroth_DEVTOX-GLR_Pluri_SOX17: CCTE's DevTox GLR-Pluri Assay Evaluation of SRY-box transcription factor 17 (SOX17) Protein Expression, Deisenroth Lab (AID 2284427; active means hit-call score of the fitted dose curve at least 0.9, where 1 is the maximum)
# Summary of the method: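 Seed cells 24 h; differentiate 48 h, dosing at 0 and 24 h (1 nM - 200 uM); fix, stain nuclei, image 5 fields per well; count SOX17+ cells over total cells and subtract 0.2% DMSO control.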
# [6] = tested on: SRY-box transcription factor 2 (SOX2) Protein Expression, Deisenroth Lab, SOX2 (gene 6657); assay: CCTE_Deisenroth_DEVTOX-GLR_Pluri_SOX2: CCTE's DevTox GLR-Pluri Assay Evaluation of SRY-box transcription factor 2 (SOX2) Protein Expression, Deisenroth Lab (AID 2284428)
# Summary of the method: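 SOX2 expression frequency is scored in a human pluripotent reporter line, RUES2-GLR, exposed to chemicals twice over 48 h. Imaging-based SOX2+ cell percentage is normalized as change versus 0.2% DMSO.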
# [7] = tested on: Brachyury (BRA) Protein Expression, Deisenroth Lab, TBXT (gene 6862); assay: CCTE_Deisenroth_DEVTOX-GLR_Pluri_BRA: CCTE's DevTox GLR-Pluri Assay Evaluation of Brachyury (BRA) Protein Expression, Deisenroth Lab (AID 2284429; active means hit-call score of the fitted dose curve at least 0.9, where 1 is the maximum)
# Summary of the method: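 An inducible fluorescent BRA reporter in RUES2-GLR cells tracks mesoderm differentiation. Compounds (10 concentrations, 1 nM - 200 uM) are dosed twice within a 48-h differentiation. The endpoint subtracts the 0.2% DMSO control from percent BRA+ cells.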
# [8] = CCTE_Deisenroth_DEVTOX-GLR_Pluri_CellCount: Viability Assessment in CCTE's DevTox GLR-Pluri Assay Evaluation of Total Cell Counts, Deisenroth Lab (AID 2284430)
# Summary of the method: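 RUES2-GLR human pluripotent cells, seeded 24 h, then differentiated 48 h with two chemical exposures 24 h apart; 10-point series 1 nM - 200 uM. Fixed, nuclear-stained, imaged (5 fields/well); nuclei count as % change vs 0.2% DMSO.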
# [9] = CCTE_Padilla_ZF_Score.Edema: CCTE's 144 Hour Post-fertilization zebrafish Assay Score for Edema Malformation, Padilla Lab (AID 2284406)
# Summary of the method: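 Wild-type zebrafish embryos, one per well in Hanks' solution, dosed at 6-8 hpf, sealed and reared at 26C on a 14:10 h cycle; rinsed on 5 dpf. At 6 dpf, blinded assessors scored edema by stereomicroscopy.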
# [10] = CCTE_Padilla_ZF_Score.Spine: CCTE's 144 Hour Post-fertilization zebrafish Assay Score for Spine Malformation, Padilla Lab (AID 2284407)
# Summary of the method: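 Wild-type zebrafish embryos, one per well in Hanks' solution, dosed at 6–8 hpf in sealed plates at 26C, 14:10 h light:dark; rinsed at 5 dpf. Two blinded assessors scored spinal defects by stereomicroscopy at 6 dpf; fitted versus DMSO.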
# [11] = CCTE_Padilla_ZF_Score.Position: CCTE's 144 Hour Post-fertilization zebrafish Assay Score for Position, Padilla Lab (AID 2284409)
# Summary of the method: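 Wild-type zebrafish embryos (with chorions) exposed singly from 6–8 hpf in sealed wells of Hanks' solution at 26C, rinsed at 5 dpf. At 6 dpf, blinded assessors scored abnormal water-column position by brightfield stereomicroscopy, relative to DMSO.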
# [12] = CCTE_Padilla_ZF_Score.Living: CCTE's 144 Hour Post-fertilization zebrafish Assay Score for Viability, Padilla Lab (AID 2284410);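 further: larval death at 6 dpf judged by absent heartbeat or coagulation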
# Summary of the method: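 Wild-type zebrafish embryos were exposed singly from 6–8 hpf in sealed wells of Hanks' solution at 26C, then rinsed at 5 dpf. At 6 dpf, blinded assessors scored mortality (no heartbeat or coagulation) by stereomicroscopy, fitted against DMSO.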
# [13] = CCTE_Padilla_ZF_Score.Tail: CCTE's 144 Hour Post-fertilization zebrafish Assay Score for Tail Malformation, Padilla Lab (AID 2284414)
# Summary of the method: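 Wild-type zebrafish embryos, one per well in 200 uL 10% Hanks', dosed at 6-8 hpf, sealed, and kept at 26 C on a 14:10 h light cycle. Chemical was rinsed out at 5 dpf. Blinded brightfield scoring of tail defects followed at 6 dpf.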
# [14] = CCTE_Padilla_ZF_Score.Blood_pooling: CCTE's 144 Hour Post-fertilization zebrafish Assay Score for Blood Pooling, Padilla Lab (AID 2284415)
# Summary of the method: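 Wild-type outbred zebrafish embryos, one per well in 10% Hanks', exposed from 6–8 hpf in sealed plates at 26C on 14:10 h light:dark, rinsed at 5 dpf. Blinded stereomicroscope scoring of blood pooling at 6 dpf; gain-of-signal versus DMSO.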
# [15] = CCTE_Padilla_ZF_Score.Any: CCTE's 144 Hour Post-fertilization zebrafish Assay Score for Any Mortality or Malformation, Padilla Lab (AID 2284416)
# Summary of the method: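 Wild-type zebrafish embryos with chorions, one per well in 10% Hanks' from 6–8 hpf, dosed in sealed plates at 26 C, 14:10 h light:dark; rinsed at 5 dpf; blinded scoring at 6 dpf for death or malformation, versus DMSO.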
# [16] = Tanguay_ZF_120hpf_MORT: Oregon State University Tanguay Lab 120 Hour Post-fertilization zebrafish Assay for Mortality (AID 2284399)
# Summary of the method: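 Dechorionated wild-type Tropical 5D zebrafish embryos, one per well from 6 hpf, static exposure to 120 hpf at 28C in sealed dark plates, 0.64% DMSO final. Mortality scored as binary by brightfield at 24 and 120 hpf.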
# [17] = Tanguay_ZF_120hpf_EDEM: Oregon State University Tanguay Lab 120 Hour Post-fertilization zebrafish Assay for Edema Malformation (AID 2284400)
# Summary of the method: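 Dechorionated Tropical 5D wild-type embryos, one per well, statically exposed from 6 to 120 hpf at 28C in 0.64% DMSO. Edema scored present/absent by brightfield microscopy at 120 hpf; dead embryos not scored; fit versus DMSO.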
# [18] = Tanguay_ZF_120hpf_BRN: Oregon State University Tanguay Lab 120 Hour Post-fertilization zebrafish Assay for Brain Region Malformation (AID 2284402)
# Summary of the method: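 Dechorionated wild-type Tropical 5D zebrafish embryos exposed statically from 6 to 120 hpf at 28C, one per well, 0.64% DMSO final. Brain malformation scored at 120 hpf by brightfield as present/absent; dead embryos not scored.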
# [19] = Tanguay_ZF_120hpf_TCHR: Oregon State University Tanguay Lab 120 Hour Post-fertilization zebrafish Assay for Touch Responsive (AID 2284403)
# Summary of the method: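 Dechorionated Tropical 5D wild-type zebrafish embryos, one per well from 6 hpf, were statically exposed to 120 hpf at 28 °C (0.64% DMSO). Touch response was scored present/absent at 120 hpf and not scored in dead larvae.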
# [20] = Tanguay_ZF_120hpf_ANY: Oregon State University Tanguay Lab 120 Hour Post-fertilization zebrafish Assay for Any Mortality and Malformation (AID 2284404)
# Summary of the method: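 Dechorionated Tropical 5D wild-type embryos, one per well from 6 hpf, static exposure in sealed, dark plates at 28C until 120 hpf, 0.64% DMSO final. Brightfield scoring of mortality and malformations as binary presence/absence, pooling 13 morphology endpoints.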
smiles,measurement,setting,value
CN(C)CCOC(c1ccccc1)c1ccccc1,AC50,[1],2.01 µM (active)
same,AC50,[2],54.7 µM (active)
same,AC50,[3],46.8 µM (active)
same,AC50,[4],61.7 µM (active)
same,AC50,[5],36.2 µM (active)
same,AC50,[6],83.2 µM (active)
same,AC50,[7],19.8 µM (active)
same,outcome,[8],inactive
FCOC(C(F)(F)F)C(F)(F)F,outcome,[9],inactive
same,outcome,[10],inactive
same,outcome,[11],inactive
same,outcome,[12],inactive
same,outcome,[13],inactive
same,outcome,[14],inactive
same,outcome,[15],inactive
FC(OC(F)(F)C(F)(F)C(F)(F)F)C(F)(F)F (centres undefined),outcome,[9],inactive
same,outcome,[10],inactive
same,outcome,[11],inactive
same,outcome,[12],inactive
same,outcome,[13],inactive
same,outcome,[14],inactive
same,outcome,[15],inactive
O=C(O)CCC(F)(F)C(F)(F)C(F)(F)C(F)(F)C(F)(F)C(F)(F)F,outcome,[9],inactive
same,outcome,[10],inactive
same,outcome,[11],inactive
same,AC50,[12],22.2 µM (active)
same,outcome,[13],inactive
same,outcome,[14],inactive
same,AC50,[15],13.8 µM (active)
FC(F)(F)C1(F)C(F)(F)C(F)(F)C(F)(F)C(F)(C(F)(F)F)C1(F)F (centres undefined),outcome,[9],inactive
same,outcome,[10],inactive
same,outcome,[11],inactive
same,outcome,[12],inactive
same,outcome,[13],inactive
same,outcome,[14],inactive
same,outcome,[15],inactive
O=C1OC(=O)C(F)(F)C1(F)F,outcome,[9],inactive
same,outcome,[10],inactive
same,outcome,[11],inactive
same,outcome,[12],inactive
same,outcome,[13],inactive
same,outcome,[14],inactive
same,outcome,[15],inactive
FC(F)=C(F)C(F)(F)C(F)(F)C(F)(F)C(F)F,outcome,[9],inactive
same,outcome,[10],inactive
same,outcome,[11],inactive
same,outcome,[12],inactive
same,outcome,[13],inactive
same,outcome,[14],inactive
same,outcome,[15],inactive
O=C(O)C(F)(F)OC(F)(F)C(F)(F)OC(F)(F)C(F)(F)OC(F)(F)C(F)(F)C(F)(F)C(F)(F)F,AC50,[16],51.1 µM (active)
same,outcome,[17],inactive
same,outcome,[18],inactive
same,outcome,[19],inactive
same,AC50,[20],34.4 µM (active)
same,AC50,[9],3.21 µM (active)
same,outcome,[10],inactive
same,AC50,[11],8.31 µM (active)
same,AC50,[12],8.88 µM (active)
same,outcome,[13],inactive
same,outcome,[14],inactive
same,AC50,[15],2.9 µM (active)
O=C1NS(=O)(=O)c2ccccc21,outcome,[2],inactive
same,outcome,[3],inactive
same,outcome,[4],inactive
same,outcome,[5],inactive
same,outcome,[6],inactive
same,outcome,[7],inactive
same,outcome,[8],inactive
C=CC(=O)OCCC(F)(F)C(F)(F)C(F)(F)C(F)(F)C(F)(F)C(F)(F)C(F)(F)C(F)(F)F,outcome,[16],inactive
same,outcome,[17],inactive
same,outcome,[18],inactive
same,outcome,[19],inactive
same,outcome,[20],inactive
same,outcome,[9],inactive
same,outcome,[10],inactive
same,outcome,[11],inactive
same,outcome,[12],inactive
same,outcome,[13],inactive
same,outcome,[14],inactive
same,outcome,[15],inactive
C=CC(F)(F)C(F)(F)C(F)(F)C(F)(F)F,outcome,[9],inactive
same,outcome,[10],inactive
same,outcome,[11],inactive
same,outcome,[12],inactive
same,outcome,[13],inactive
same,outcome,[14],inactive
same,outcome,[15],inactive
FC(F)(F)N1C(F)(F)C(F)(F)OC(F)(F)C1(F)F,outcome,[9],inactive
same,outcome,[10],inactive
same,outcome,[11],inactive
same,outcome,[12],inactive
same,outcome,[13],inactive
same,outcome,[14],inactive
same,outcome,[15],inactive
O=C(O)CCC(F)(F)C(F)(F)C(F)(F)C(F)(F)C(F)(F)F,outcome,[16],inactive
same,outcome,[17],inactive
same,outcome,[18],inactive
same,outcome,[19],inactive
same,outcome,[20],inactive
same,AC50,[9],10.7 µM (active)
same,outcome,[10],inactive
same,AC50,[11],10.7 µM (active)
same,AC50,[12],28.3 µM (active)
same,outcome,[13],inactive
same,outcome,[14],inactive
same,AC50,[15],10 µM (active)
OCC(F)(F)C(F)(F)C(F)(F)C(F)(F)C(F)(F)C(F)(F)C(F)(F)C(F)(F)C(F)(F)C(F)(F)C(F)(F)F,outcome,[16],inactive
same,outcome,[17],inactive
same,outcome,[18],inactive
same,outcome,[19],inactive
same,outcome,[20],inactive
same,outcome,[9],inactive
same,outcome,[10],inactive
same,outcome,[11],inactive
same,outcome,[12],inactive
same,outcome,[13],inactive
same,outcome,[14],inactive
same,outcome,[15],inactive
